Measured values reported in the supplement of paper PMC9254222.
Over roughly 1,100 compounds, “Renilla luciferase signal (cell health) relative to plate median” has its median near 0.97; the highest 2% begin near 1.6. Only a selection was taken, and the highest values are over-represented in it overall.

System: HEK293T (UBE3A T485A transfected, BAR Wnt reporter)
Assay: Renilla luciferase signal (cell health) relative to plate median (fold (linear ratio)); higher = higher Renilla signal
Settings: 24 h
Procedure, shortened: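 Chemicals were robotically dosed at 0.01–100 uM for 24 h onto HEK293T cells, starting four hours after transfection with a BAR firefly luciferase Wnt reporter, TK-Renilla and an expression plasmid. The cells had been plated at 4500 cells/well in DMEM with 10% FBS at 37°C and 5% CO2. Following a Dual-Glo luciferase readout, the firefly/Renilla ratio served as the Wnt activity measure and raw Renilla as the cell health measure, both median-centred on each plate. Each value is the mean of four biological replicates.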

Structure (SMILES) | Renilla luciferase signal (concentration: 0.01 uM) | Renilla luciferase signal (concentration: 0.1 uM) | Renilla luciferase signal (concentration: 1 uM) | Renilla luciferase signal (concentration: 10 uM) | Renilla luciferase signal (concentration: 100 uM)
O.O=C1[N-]S(=O)(=O)c2ccccc21.[Na+] [Sodium saccharin hydrate] | – | 1.05 | 1.15 | 1.35 | 1.71
CCNc1cccc(C)c1 [N-Ethyl-3-methylaniline] | – | 1.02 | 0.916 | 0.98 | 0.872
O=c1ccn(C2OC(COP(=O)(O)OP(=O)(O)OP(=O)(O)O)C(O)C2O)c(=O)[nH]1 (stereo unspecified) | 0.681 | 0.813 | 0.949 | 0.922 | 2.08
NC(=O)c1nc(-c2cccc(-c3cc(F)ccc3OCC(F)(F)C(F)(F)F)c2)n[n-]1.O.[K+] | – | 0.946 | 0.78 | 0.498 | 0.0369
O=[N+]([O-])c1ccc([O-])cc1.[Na+] [Sodium 4-nitrophenolate] | – | 0.98 | 0.86 | 0.924 | 0.669
CC1(C)CC(N=C=O)CC(C)(CN=C=O)C1 (stereo unspecified) [Isophorone diisocyanate] | – | 0.927 | 0.855 | 0.865 | 0.953
CCOC(=O)c1ccc([C@H]2CC[C@H](NC[C@H](O)COc3ccc(O)c(NS(C)(=O)=O)c3)CC2)cc1.Cl | – | 0.973 | 0.878 | 0.753 | 0.0262
CCCOC(=O)NCCCN(C)C.Cl [Propamocarb hydrochloride] | 0.977 | 0.992 | 0.949 | 0.972 | 1.17
CC(C)CCCCCCOC(=O)C1CCCCC1C(=O)OCCCCCCC(C)C (stereo unspecified) [Diisononyl cyclohexane-1,2-dicarboxylate] | – | 0.946 | 1.13 | 1.06 | 1.38
CCCCCCCCCCCCCCC [Pentadecane] | – | 0.808 | 0.899 | 0.973 | 1.16
CCCCCCCCCCCC(=O)OC [Methyl dodecanoate] | – | 0.884 | 0.792 | 0.85 | 0.89
CCCCCC(=O)O [Hexanoic acid] | – | 1.26 | 1.16 | 1.24 | 1.41
Cn1cnc2c1c(=O)[nH]c(=O)n2C [Theobromine] | – | 0.97 | 0.856 | 1.15 | 1.22
COc1cccc(-c2ccc(/C=C\CN3CCCCCC3)cc2Cl)c1.Cl | – | 1.01 | 1.16 | 1.14 | 2.06
CCOC(=O)CCC(=O)OCC [Diethyl butanedioate] | – | 0.922 | 0.965 | 0.973 | 1.25
CN(C)C(=O)C1(N2CCCCC2)CCN(CC[C@@]2(c3ccc(Cl)c(Cl)c3)CN(C(=O)c3ccccc3)CCO2)CC1 | – | 0.903 | 0.888 | 0.664 | 0.0169
O=C(O)c1ccccc1C(c1ccc(O)cc1)c1ccc(O)cc1 [Phenolphthalin] | – | 1.11 | 1.1 | 0.958 | 0.886
O=C(O)c1ccc([N+](=O)[O-])cc1 [4-Nitrobenzoic acid] | – | 1.01 | 0.971 | 1.08 | 1.33
CCc1nc(N)nc(N)c1-c1ccc(Cl)cc1 [Pyrimethamine] | – | 1.11 | 1.06 | 1.07 | 0.0813
CCN(CC)C(=O)c1cc(S(=O)(=O)Cc2ccccc2)c(N2CCC(c3ccccc3)CC2)cc1N(CC)CCN(C)C.O=C(O)C(F)(F)F [HMR1171 trifluoroacetate (1:1)] | – | 0.802 | 0.767 | 0.648 | 0.249
Cc1ccc(N)cc1O [5-Amino-2-methylphenol] | – | 1 | 1.22 | 1.28 | 1.78

Structure (SMILES) | Renilla luciferase signal (concentration: 0.01 uM) | Renilla luciferase signal (concentration: 0.1 uM) | Renilla luciferase signal (concentration: 1 uM) | Renilla luciferase signal (concentration: 10 uM) | Renilla luciferase signal (concentration: 100 uM)
O=C(O)Cc1cc(I)c(Oc2cc(I)c(O)c(I)c2)c(I)c1 [Tetrac] | – | 1.07 | 1.06 | 1.11 | 1.28
CCCCCCCCCCCCN1CCCC1=O [1-Dodecyl-2-pyrrolidinone] | – | 0.846 | 0.856 | 0.929 | 0.883
O=C(O)c1ccccc1 [Benzoic acid] | – | 1.21 | 1.13 | 1.35 | 1.77
c1ccc2cc3ccccc3cc2c1 [Anthracene] | – | 1.34 | 1.26 | 0.952 | 0.992
Nc1cccc2c(N)cccc12 [1,5-Naphthalenediamine] | – | 0.805 | 0.822 | 0.856 | 0.73
CC(=O)OC1C(=O)C2(C)C(O)CC3OCC3(OC(C)=O)C2C(OC(=O)c2ccccc2)C2(O)CC(OC(=O)C(O)C(NC(=O)c3ccccc3)c3ccccc3)C(C)=C1C2(C)C (stereo unspecified) [Taxol] | 0.147 | 0.104 | 0.111 | 0.131 | 0.0793
O=C1CN(N=Cc2ccc([N+](=O)[O-])o2)C(=O)N1 [Nitrofurantoin] | – | 0.891 | 1.01 | 1.69 | 0.345
CCCN(CCC)C(=O)SCC | 0.911 | 0.898 | 1.09 | 0.918 | 2.92
CC(=O)Nc1ccc(O)cc1 [Acetaminophen] | – | 0.68 | 0.735 | 0.812 | 1.3
O=C1CCC(N2C(=O)c3ccccc3C2=O)C(=O)N1 (stereo unspecified) [Thalidomide] | – | 0.78 | 0.818 | 0.85 | 0.675
CC(C)(O)c1ccc(CNC(=O)c2cccnc2Oc2ccc3nonc3c2)cc1 | – | 0.961 | 0.975 | 0.999 | 0.124
NC(=O)N/N=C/c1ccc([N+](=O)[O-])o1 [Nitrofurazone] | – | 1.03 | 1.13 | 1.44 | 0.334
CC(C)(C)C(O)C(Cc1ccc(Cl)cc1)n1cncn1 (stereo unspecified) [Paclobutrazol] | 1.25 | 1.16 | 1.06 | 1.22 | 1.62
CC(=O)c1ccccc1 [Acetophenone] | – | 0.867 | 0.964 | 0.94 | 1.11
O=C(O)c1cccc(N(Cc2cccnc2)c2ccc(OC(F)F)c(OC(F)F)c2)c1 | – | 1.15 | 1.14 | 1.24 | 0.322
CCCCCCCC(=O)OC [Methyl octanoate] | – | 1.03 | 0.911 | 1.04 | 1.61
COc1ccc2c(c1)c(CC(=O)O)c(C)n2C(=O)c1ccc(Cl)cc1 [Indomethacin] | – | 1.09 | 1.15 | 1.17 | 0.248
CCN(Cc1c(F)cccc1Cl)c1c([N+](=O)[O-])cc(C(F)(F)F)cc1[N+](=O)[O-] [Flumetralin] | 1.1 | 0.795 | 0.84 | 1 | 0.766
COc1ccc(-c2ccc(=N)n(CCCC(=O)O)n2)cc1 | 0.946 | 0.914 | 0.864 | 0.935 | 1.38
Cc1ccc(C)c(O)c1 [2,5-Dimethylphenol] | – | 1.01 | 0.973 | 1.14 | 1.28
